Activity calls are given as the source filed them. Unless noted, how the calls were made is not given here.

The values below come from PubChem BioAssay.

A short description of assay [1]: HepG2 liver cancer cell viability effects, profiling panel, resazurin fluorescence, 24 h, PK04 Diversity Set (AID 1172). The following applies: higher = more signal.
A short description of assay [2]: basal S. cerevisiae growth modulation, no modifier, primary screen, OD600, strain BY4716, 24 h, basal condition (AID 1173). As to conditions: OD600, 24 h, higher = more signal, called active from +8 up or from −8 down.
A short description of assay [3]: MM1S myeloma cell viability, profiling panel, resazurin fluorescence, basal, 24 h, PK04 Diversity Set (AID 1174).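 Further: MM1S multiple myeloma cell line.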 The following applies: higher = more signal, called active from +8 up or from −8 down. In general terms: Resazurin is reduced to fluorescent resorufin, in cell work by metabolically active cells.
The target of assay [4] is Dihydroorotate dehydrogenase (quinone), mitochondrial (Plasmodium falciparum (isolate 3D7)) (UniProt Q08210). Description: PfDHODH enzyme inhibitors, primary screen, biochemical, C-terminal His tag, absorbance 600 nm (AID 1175).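 Further: recombinant parasite enzyme with a five histidine tag at its C terminus.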 The following applies: DCIP absorbance 600 nm, higher = more signal, called active from +8 up or from −8 down.
Chain of Dihydroorotate dehydrogenase (quinone), mitochondrial (Plasmodium falciparum (isolate 3D7)) (Q08210 whole entry, looked up): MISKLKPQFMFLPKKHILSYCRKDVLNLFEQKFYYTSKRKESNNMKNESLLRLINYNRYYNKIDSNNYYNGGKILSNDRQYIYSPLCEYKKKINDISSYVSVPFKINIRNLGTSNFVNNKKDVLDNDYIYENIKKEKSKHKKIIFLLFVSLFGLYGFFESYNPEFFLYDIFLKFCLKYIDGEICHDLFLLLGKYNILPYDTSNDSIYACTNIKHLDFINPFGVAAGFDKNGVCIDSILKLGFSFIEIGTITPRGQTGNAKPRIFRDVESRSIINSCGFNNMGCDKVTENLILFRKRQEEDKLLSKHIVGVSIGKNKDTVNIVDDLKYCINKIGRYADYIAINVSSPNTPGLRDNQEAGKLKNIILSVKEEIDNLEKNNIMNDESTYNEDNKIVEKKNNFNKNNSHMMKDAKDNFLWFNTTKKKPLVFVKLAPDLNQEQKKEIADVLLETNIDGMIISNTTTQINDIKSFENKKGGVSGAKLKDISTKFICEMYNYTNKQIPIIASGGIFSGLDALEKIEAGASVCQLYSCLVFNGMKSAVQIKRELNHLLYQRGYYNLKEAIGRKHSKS
Assay [5] is described as follows: P. aeruginosa biofilm formation inhibitors, primary screen, strain PAO1, LB-PBS medium, absorbance 600 nm (AID 1176). The following applies: P. aeruginosa PAO1 growth/biofilm, A600, 12 h; higher = more signal.
Assay [6] is described as follows: S. cerevisiae RM11-1a growth modifiers, primary screen, strain RM11-1a, OD600, basal, 24 h (AID 1177).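 Further: cultures grown under basal conditions with no added stressor.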 The following applies: OD600, 24 h, higher = more signal, called active from +8 up or from −8 down.
A short description of assay [7]: E. coli acrAB mutant growth effects, primary screen, E. coli filamentation inducers, strain DRC39, OD650, 24 h (AID 1178).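 Further: growth measured as culture turbidity by optical density at 650 nm.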 As to conditions: higher = more signal, called active from +8 up or from −8 down.
Assay [8] in a line: E. coli acrAB mutant growth effects, primary screen, E. coli filamentation inducers, strain DRC39, OD650, 48 h (AID 1179).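 Further: screen aims at cell division blockers that make cells filament.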 As to conditions: E. coli DRC39 delta-acrAB growth, higher = more signal, called active from +8 up or from −8 down.
Assay [9] in a line: RPMI8226 myeloma cell viability, profiling panel, resazurin fluorescence, basal, 24 h, PK04 Diversity Set (AID 1180).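 Further: RPMI8826 multiple myeloma cell line at 5000 cells per well.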 The following applies: higher = more signal.
The target in assay [10] is E3 ubiquitin-protein ligase XIAP (Homo sapiens) (UniProt P98170). Description: XIAP binders, primary screen, biophysical, small-molecule microarray, fluorescence 635 nm (AID 1181).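 Further: score merges 667 nm emission and signal to noise over triplicate slides.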 As to conditions: small-molecule microarray binding, higher = more signal.
Chain of E3 ubiquitin-protein ligase XIAP (Homo sapiens) (P98170 whole entry, looked up): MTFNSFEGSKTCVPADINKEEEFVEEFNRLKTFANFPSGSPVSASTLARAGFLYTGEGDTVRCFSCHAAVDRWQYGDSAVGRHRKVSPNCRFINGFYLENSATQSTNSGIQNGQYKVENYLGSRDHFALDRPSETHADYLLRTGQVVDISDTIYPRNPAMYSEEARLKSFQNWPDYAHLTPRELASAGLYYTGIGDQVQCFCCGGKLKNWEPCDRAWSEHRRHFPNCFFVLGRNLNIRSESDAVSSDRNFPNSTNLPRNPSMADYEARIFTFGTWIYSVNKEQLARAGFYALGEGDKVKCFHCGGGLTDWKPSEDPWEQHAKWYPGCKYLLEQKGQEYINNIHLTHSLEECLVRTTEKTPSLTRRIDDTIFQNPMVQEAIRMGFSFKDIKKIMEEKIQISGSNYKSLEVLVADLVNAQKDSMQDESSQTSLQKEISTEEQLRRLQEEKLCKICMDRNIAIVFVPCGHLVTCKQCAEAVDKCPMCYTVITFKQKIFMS
Assay [11] concerns XIP peptide (Xip251-270) binding. Description: small-molecule binders of XIP peptide, primary screen, biochemical, small-molecule microarray, fluorescence 635/667 nm, 0.1 µg/mL protein (AID 1182). The following applies: fluorescent protein binding, 635 nm, higher = more signal, called active from +8 up or from −8 down.
For a further assay, the system named is XIP peptide (Xip251-270). Description: small-molecule binders of XIP peptide, primary screen, biochemical, small-molecule microarray, fluorescence 635/667 nm, 0.5 µg/mL protein (AID 1183). The following applies: small-molecule microarray binding, fluorescence 635 nm; higher = more signal.
Assay [12] is described as follows: Plasmodium falciparum growth inhibition, primary screen, strain 3D7, DAPI fluorescence, 100 nL (AID 1184).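 Further: parasites grown inside human red blood cells in medium with human serum.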 As to conditions: P. falciparum 3D7 growth, 3 d, higher = more signal.
Assay [13] addresses Homeobox protein Hox-A13 (Mus musculus) (UniProt Q62424). The assay can be described thus: inhibitors of HoxA13-DNA binding, primary screen, biochemical, fluorescence polarization, labeled oligonucleotide (AID 1185). As to conditions: 15 min, higher = more signal, called active from +8 up or from −8 down. (In fluorescence polarisation assays a small probe gives low polarisation when free and higher when bound to something large.)

Assay [14] is described as follows: inhibitors of hydroxyurea-induced Chk1 phosphorylation, primary screen, imaging, HeLa, phospho-Chk1 antibody, percent positive cells (AID 1186). As to conditions: hydroxyurea-induced phospho-Chk1 immunofluorescence imaging, higher = more signal.
A short description of assay [15]: inhibitors of hydroxyurea-induced Chk1 phosphorylation, primary screen, imaging, HeLa, phospho-Chk1 nuclear intensity (AID 1187). As to conditions: hydroxyurea-induced phospho-Chk1 immunofluorescence imaging, higher = more signal.

Chain of Homeobox protein Hox-A13 (Mus musculus) (Q62424 whole entry, looked up): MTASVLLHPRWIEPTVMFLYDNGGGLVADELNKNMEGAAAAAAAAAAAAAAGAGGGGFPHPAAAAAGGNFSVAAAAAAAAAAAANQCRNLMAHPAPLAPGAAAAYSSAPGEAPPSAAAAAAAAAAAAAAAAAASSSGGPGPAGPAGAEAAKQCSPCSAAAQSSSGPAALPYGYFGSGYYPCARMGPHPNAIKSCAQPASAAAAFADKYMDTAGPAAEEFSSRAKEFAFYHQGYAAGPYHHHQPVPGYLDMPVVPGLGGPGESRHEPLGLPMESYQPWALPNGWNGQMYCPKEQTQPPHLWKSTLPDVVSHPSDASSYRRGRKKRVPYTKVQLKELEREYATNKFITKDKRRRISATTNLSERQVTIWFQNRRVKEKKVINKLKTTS

Regarding `C#CCCCON=C1C[C@@H](O)[C@@H](O)[C@@H]2[C@@H]3C(=O)N(Cc4ccc5c(c4)OCO5)C(=O)[C@@H]3CC[C@H]12`, the z-score in assay [1] is 0.168; in assay [2], 0.0943 (inactive); in assay [3], -0.255 (inactive); in assay [5], -0.708 (inactive); in [6], 0.162 (inactive); in [7], 0.483 (inactive). The z-score in assay [8] is 0.961 (inactive); in assay [9], 0.126; in assay [12], 0.594; in [13], -0.469 (inactive). The composite z-score in [4] is -0.338 (inactive); in assay [10], -0.127; in [11], 0.892 (inactive); in the assay on XIP peptide (Xip251-270), 0.783.
For `C=CCC(OC(C)=O)[C@@H]1[C@@H](N(Cc2ccc(-c3ccccc3)cc2)C(=O)c2ccc(-c3ccccc3)cc2)c2cc(OCCCO)ccc2N1C(=O)Cc1ccc(OC)cc1` (stereo partly drawn), the z-score is -0.149 in assay [1]; 0.335 (inactive) in [2]; 0.108 (inactive) in assay [3]; 0.0429 (inactive) in assay [5]; -1.14 (inactive) in assay [6]; -0.0223 (inactive) in [7]. The z-score in [8] was 0.185 (inactive); in assay [9] it was 0.202; in assay [12] it was -0.314; in [13], -1.31 (inactive); in [14] it was -0.282 (inactive); in [15] it was -0.47 (inactive). In addition, the composite z-score is -0.979 (inactive) in [4], -0.0596 in assay [10], 0.195 (inactive) in [11] and -0.126 in the assay on XIP peptide (Xip251-270).
On to `COc1cc2c(cc1OC)CN(C(=O)[C@H]1[C@@H]3C(=O)O[C@@H](c4ccccc4)[C@@H](c4ccccc4)N3[C@@H](c3ccccc3OCCO)[C@]13C(=O)Nc1ccc(C#CC4(O)CCCCCC4)cc13)CC2`, for which the z-score is 0.714 in assay [1]; 0.0302 (inactive) in [2]; -0.492 (inactive) in assay [3]; 2.63 (inactive) in [5]; 2.15 (inactive) in assay [6]; 0.667 (inactive) in assay [7]. The z-score was 1.61 (inactive) in assay [8]; 0.248 in assay [9]; -2.14 in [12]; 1.74 (inactive) in [13]; -0.0766 (inactive) in [14]; 0.196 (inactive) in [15]. In addition, the composite z-score in [4] is 0.682 (inactive); in [10] it was -0.12; in [11], 1.62 (inactive); in the assay on XIP peptide (Xip251-270), 0.837.
In the case of `C=C(CCCC)/C(=C/C[C@H](OC(=O)c1ccncc1)c1cccc(OCCO)c1)c1cc(C(=O)OC)ccc1OC`, the z-score in assay [1] was 1.06; in [2], -0.0252 (inactive); in assay [3], 0.585 (inactive); in [5], -0.988 (inactive); in [6], -0.549 (inactive); in assay [7], -0.232 (inactive). In addition, the z-score is -0.0622 (inactive) in assay [8]; 0.15 in [9]; -3.26 in [12]; -4.52 (inactive) in assay [13]; -0.433 (inactive) in [14]; -0.355 (inactive) in assay [15]. For the same molecule, the composite z-score is -1.61 (inactive) in assay [4], -0.0916 in assay [10], 2.08 (inactive) in [11] and 0.305 in the assay on XIP peptide (Xip251-270).
In the case of `COc1ccc([Si](C)(C)[C@@H]2[C@@H](CCO)O[C@]3(C(=O)N(Cc4ccc(NC(=O)[C@H](C)O)cc4)c4ccccc43)[C@H]2C)cc1`, the z-score in [1] was -1.84; in assay [2], -0.177 (inactive); in assay [3] it was -6.71 (inactive); in assay [5] it was -0.717 (inactive); in assay [6], 3.7 (inactive); in assay [7] it was 1.26 (inactive). For the same molecule, the z-score in assay [8] was 0.335 (inactive); in assay [9] it was -5.69; in assay [12], -2.79; in assay [13] it was -4.05 (inactive); in [14], -1.42 (inactive); in assay [15], -1.27 (inactive). In addition, the composite z-score was -1.07 (inactive) in assay [4], -0.0497 in [10], 0.894 (inactive) in assay [11] and 0.752 with XIP peptide (Xip251-270).
Take `CC(=O)NCCCC[C@@H]1NC(=O)[C@H]2C[C@@H](C(=O)NCCCCCCN(C)C)[C@@H](c3cccc(OCCO)c3)N2C1=O`: the z-score in [1] was -0.526; in assay [2], -1.16 (inactive); in assay [3] it was -0.143 (inactive); in assay [5], 0.42 (inactive); in assay [6], -0.0243 (inactive); in [7] it was 0.617 (inactive). Moreover, the z-score in assay [8] was -0.197 (inactive); in assay [9], -0.696; in [12] it was -0.0473; in assay [13], -2.84 (inactive); in assay [14] it was 0.181 (inactive); in [15], 0.733 (inactive). Also, the composite z-score in [4] was -0.0259 (inactive); in assay [10], -0.0067; in [11], 2.96 (inactive); in the assay on XIP peptide (Xip251-270), 0.882.
Turning to `Cc1ccc(S[C@]2(C(=O)O)CC(=O)N(Cc3cc(C(F)(F)F)cc(C(F)(F)F)c3)[C@@H]2c2ccc(CO)cc2I)cc1`, the z-score was -0.101 in [1]; -3.06 (inactive) in assay [2]; -2.57 (inactive) in assay [3]; -0.481 (inactive) in assay [5]; 0.555 (inactive) in assay [6]; 0.0907 (inactive) in assay [7]. For the same molecule, the z-score in assay [8] was -0.0983 (inactive); in assay [9], -1.47; in [12], -0.48; in assay [13], -2.32 (inactive); in [14], 0.407 (inactive); in assay [15] it was 1.08 (inactive). Besides, the composite z-score in [4] was 0.0643 (inactive); in assay [10], -0.136; in assay [11], -0.313 (inactive); in the assay with XIP peptide (Xip251-270) it was 0.761.
With `O=C1OCCC/C=C\[C@H]2OC34C=CCN(CCN5CCOCC5)C(=O)[C@H]3N(CCCCCO)C(=O)[C@@H]4C12` (stereo partly drawn), the z-score in assay [1] was -0.567; in [2] it was -0.0575 (inactive); in [3], -0.193 (inactive); in assay [5], -0.0432 (inactive); in assay [6], -0.634 (inactive); in [7], 0.157 (inactive). Also, the z-score in [8] was 0.0435 (inactive); in [9], 0.0501; in assay [12] it was 1.82; in [13], -4.6 (inactive); in assay [14], 0.564 (inactive); in [15], 0.292 (inactive). Besides, the composite z-score in [4] was 0.286 (inactive); in assay [10] it was -0.124; in assay [11], 0.853 (inactive); in the assay on XIP peptide (Xip251-270) it was -0.733.
In the case of `O=C1C[C@@](C(=O)NCCN2CCOCC2)(c2ccc([N+](=O)[O-])cc2)[C@@H](c2ccc(CO)cc2)N1C1CCCCC1`, the z-score was -0.0886 in assay [1]; -0.359 (inactive) in [2]; 0.836 (inactive) in assay [3]; 0.292 (inactive) in assay [5]; -0.206 (inactive) in assay [6]; 0.497 (inactive) in [7]. For the same molecule, the z-score is 0.274 (inactive) in assay [8]; 0.906 in assay [9]; -1.6 in assay [12]; -4.21 (inactive) in assay [13]; -0.0132 (inactive) in [14]; 0.434 (inactive) in [15]. In addition, the composite z-score in assay [4] is 0.231 (inactive); in assay [10] it was -0.142; in [11], 1.01 (inactive); in the assay with XIP peptide (Xip251-270) it was 0.818.
In the case of `Cc1ccc(S[C@]2(C(=O)NC(C)C)CC(=O)N(C3Cc4ccccc4C3)[C@@H]2c2ccc(CO)cc2)cc1`, the z-score in assay [1] is 0.0858; in [2], -0.0445 (inactive); in [3], 0.48 (inactive); in assay [5], 0.229 (inactive); in [6] it was -0.792 (inactive); in assay [7] it was -0.127 (inactive). Besides, the z-score was -0.768 (inactive) in [8]; 0.33 in assay [9]; -1.29 in [12]; -3.21 (inactive) in assay [13]; 0.0695 (inactive) in assay [14]; 0.0887 (inactive) in assay [15]. Also, the composite z-score in assay [4] was -0.335 (inactive); in assay [10], 0.0181; in assay [11], 0.137 (inactive); with XIP peptide (Xip251-270), 0.882.
